PMC7819943, “Rice protein-binding microarrays: a tool to detect cis-acting elements near promoter regions in rice”
In all, about 39,000 sequences were measured (“fluorescence intensity (a.u.)”: median about 4,300, highest 2% from about 39,000 on). Many of the other results were omitted from the sample, so the highest values are more common in it than they were.

The sequences below were run against T1, OsSMF1 (Oryza sativa, UniProt Q6ZLB0 1-436) (assay: protein-binding microarray (RPBM); PBS, 2% BSA, 51.3 ng/ul salmon testes DNA, 50 uM zinc acetate, 200 nM TF, 25 C, 1 h; high values mean tight binding). Settings: protein: recombinant; tags: N-terminal polyhistidine and DsRed monomer fusion (pET32a); chain copies: 2; label: CyDye5-dUTP incorporated in the synthesized complementary strand; 3' TTTTT single-stranded linker to array surface; dsDNA, one strand shown.
T1 sequence: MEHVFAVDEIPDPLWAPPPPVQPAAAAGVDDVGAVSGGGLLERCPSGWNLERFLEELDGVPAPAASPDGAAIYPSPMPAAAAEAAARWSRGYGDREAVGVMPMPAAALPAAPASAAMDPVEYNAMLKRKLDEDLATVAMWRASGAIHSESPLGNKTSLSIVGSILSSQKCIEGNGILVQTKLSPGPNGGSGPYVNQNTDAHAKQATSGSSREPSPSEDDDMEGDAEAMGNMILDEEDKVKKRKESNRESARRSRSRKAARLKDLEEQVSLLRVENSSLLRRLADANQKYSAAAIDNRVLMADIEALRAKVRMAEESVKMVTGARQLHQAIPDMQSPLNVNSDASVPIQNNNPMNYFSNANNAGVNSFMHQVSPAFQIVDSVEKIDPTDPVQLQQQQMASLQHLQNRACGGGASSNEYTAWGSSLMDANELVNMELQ
How it was run: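 Polyhistidine-tagged DsRed fusions of transcription factors, joined at the N-terminus, were expressed in E. coli BL21-CodonPlus and isolated on Ni–NTA. They were incubated at 200 nM for 1 h at 25 °C on a custom Agilent array, double-stranded and BSA-blocked, in PBS with 2% BSA, salmon testes DNA and 50 µM zinc acetate. The binding signal is per-feature fluorescence intensity (arbitrary units) read on an Axon 4000B scanner after washing.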

| Sequence | binding signal |
| --- | --- |
| CCTTAAATTTTCCTAAATCCTTACCTACCGTCATTCTCTCCGGAGTCACCTAGTGCAG | 47400 fluorescence intensity (a.u.) |
| GTTTAATGGGTTGATGTGGCATGCTTACATATAGGTTTTACGGAGTCACCTAGTGCAG | 5830 fluorescence intensity (a.u.) |
| TTTGATCACCGGTCCGGTCTTAATAACTATGTGGCAGACGCGGAGTCACCTAGTGCAG | 3660 fluorescence intensity (a.u.) |
| GTTGCAGAGCAGCTCGCGCCGCGCGCGTACACTCGCTTTGCGGAGTCACCTAGTGCAG | 6780 fluorescence intensity (a.u.) |
| ATACTAATAGTATAGTAAGCAACTATTGTATGAATTGGCTCGGAGTCACCTAGTGCAG | 3740 fluorescence intensity (a.u.) |
| GCCGATCCCCGAGGAGGGCGGCGACGTGGAAGGGGAGGGCCGGAGTCACCTAGTGCAG | 4090 fluorescence intensity (a.u.) |
| ATTTGGTATGACTTGGCTTCAAACCAAGATGGTCCGGAGTCGGAGTCACCTAGTGCAG | 5390 fluorescence intensity (a.u.) |
| CGCGAAAGGCGTGAAACCAGTGCACGCATCACCCATCTCGCGGAGTCACCTAGTGCAG | 3400 fluorescence intensity (a.u.) |
| CACCCTTAAATCATATATGTGGTTTTAATATTTGGGGATGCGGAGTCACCTAGTGCAG | 33200 fluorescence intensity (a.u.) |
| CAGTTACGCGCCGTGCCTACCCGTGTATCACCGCGATGAGCGGAGTCACCTAGTGCAG | 3270 fluorescence intensity (a.u.) |
| GATTGAATCATATCGTATCCTTTGAAATTCCTATGGAATGCGGAGTCACCTAGTGCAG | 4120 fluorescence intensity (a.u.) |
| ATATGTGCTGGCCGCTGAGGTATACAGTATATGGGCCAACCGGAGTCACCTAGTGCAG | 3580 fluorescence intensity (a.u.) |
| GCAATCCCACGTTATCCATCACCCCACCGGGGAAGCCCAACGGAGTCACCTAGTGCAG | 3310 fluorescence intensity (a.u.) |
| TTTGCCACTGTCCTACTAGATCTTGGTCTTATTTGAGAAGCGGAGTCACCTAGTGCAG | 3550 fluorescence intensity (a.u.) |
| TTTTGCTTAGCTGTTCTGTAATTGTCGATTTGAATTGGATCGGAGTCACCTAGTGCAG | 3500 fluorescence intensity (a.u.) |
| ATCGATCAGGCAATGAACCCATTATTGTTTGCCTCCAAAACGGAGTCACCTAGTGCAG | 34100 fluorescence intensity (a.u.) |
| ACTAAACAGATTTTCTTTAAAGTTTATGCAGAAAAGTTTCCGGAGTCACCTAGTGCAG | 5060 fluorescence intensity (a.u.) |
| GCCACGTAGGTGCCATGTGGCACCACGTCAGCAAAATTGCCGGAGTCACCTAGTGCAG | 49100 fluorescence intensity (a.u.) |
| ACCCATATAATTAAGGTGCCAATGCTGCTAATACTCTCTCCGGAGTCACCTAGTGCAG | 46100 fluorescence intensity (a.u.) |
| ATGATTTATTATGTTCTGCCCTTCTTTGTTGTGACAAAGTCGGAGTCACCTAGTGCAG | 3900 fluorescence intensity (a.u.) |
| TAAAATTATTATATTTTATAAGAAAGGTAACAAGTAAACACGGAGTCACCTAGTGCAG | 28600 fluorescence intensity (a.u.) |
| CGAAGCGGTTCAGGAAGATGGAGCGGCACGTGGCTGCGACCGGAGTCACCTAGTGCAG | 5240 fluorescence intensity (a.u.) |
| TTTTCTATCACATCGTTTTAATTTCAATCAAACTTCCAATCGGAGTCACCTAGTGCAG | 45300 fluorescence intensity (a.u.) |
| TTGTATTTTGGAAATATGACGCATTAGATGTTTTATATATCGGAGTCACCTAGTGCAG | 3570 fluorescence intensity (a.u.) |
| GGAGCGCGGACTCGCCGGCCAGCCGCGTCACGCGCTGGCGCGGAGTCACCTAGTGCAG | 6650 fluorescence intensity (a.u.) |
| TAGAATTGTCAAGTCAATGCCACGTGGGACAAAGACCTAGCGGAGTCACCTAGTGCAG | 17900 fluorescence intensity (a.u.) |
| CGAAGTCGTGCTGCGCTCCGACTCAGCTGCATCGTCACTCCGGAGTCACCTAGTGCAG | 5960 fluorescence intensity (a.u.) |

| Sequence | binding signal |
| --- | --- |
| TCGGCGGTCGTGGAGGTGGTGGCAGGCGGTCGTGGCGGAGCGGAGTCACCTAGTGCAG | 3990 fluorescence intensity (a.u.) |
| AATCGGTGTCGTTTTGCACGGCGTGTGCCACGTCAGCGTTCGGAGTCACCTAGTGCAG | 52000 fluorescence intensity (a.u.) |
| AAGATCTGTATGCCTCATGAGGGTTGGTGTGTAATACTCCCGGAGTCACCTAGTGCAG | 3890 fluorescence intensity (a.u.) |
| GGAAAGAGAAGAGAGGAAAGAGAGATGACGTGGACACCTGCGGAGTCACCTAGTGCAG | 21100 fluorescence intensity (a.u.) |
| GGCAGGCTTGCACACAGGTGCAAAGATACGTGTGGCAGACCGGAGTCACCTAGTGCAG | 3240 fluorescence intensity (a.u.) |
| TCTTCCCGCTCGCCACGTCAGCGCCATGTGAGCAAAACTACGGAGTCACCTAGTGCAG | 15500 fluorescence intensity (a.u.) |
| ACACGTGGGTCCACGTAGGCGACACGTCAATGCCACGTCACGGAGTCACCTAGTGCAG | 55900 fluorescence intensity (a.u.) |
| GTCATATTTATTTGGATGATGTGGCATGTTCTGGTGGTGACGGAGTCACCTAGTGCAG | 15700 fluorescence intensity (a.u.) |
| TCTAACCCCGCCTGCAGATCCGCTCCATCGATTCCCTCCCCGGAGTCACCTAGTGCAG | 31700 fluorescence intensity (a.u.) |
| TCTTCTGAATGCTCACAATGACGCCATCCTCATCAGCCGCCGGAGTCACCTAGTGCAG | 4480 fluorescence intensity (a.u.) |
| CGTGATCAATTCGCCTCATGCTGGCGTGACGCGGACCGAGCGGAGTCACCTAGTGCAG | 6720 fluorescence intensity (a.u.) |
| CTACTATACCTCCGTGCGTACCACATACTGTATGTAGACTCGGAGTCACCTAGTGCAG | 4130 fluorescence intensity (a.u.) |
| CGTACAACGGGTGTGTGTTTGGAGCCTGTAGCATGTGGTGCGGAGTCACCTAGTGCAG | 4250 fluorescence intensity (a.u.) |
| TATGCCAAAGAGAAGCCTCGTCAGCCATCCCTTTGGCCACCGGAGTCACCTAGTGCAG | 7800 fluorescence intensity (a.u.) |
| AGAGGGGAGGAAGAAGGAAGGAGAGATGGGTCCGACATGTCGGAGTCACCTAGTGCAG | 26900 fluorescence intensity (a.u.) |
| ATACCTGATCCTACTTGTCATACACATATTTATCTTATAGCGGAGTCACCTAGTGCAG | 3620 fluorescence intensity (a.u.) |
| AAATGTCTCCCAAAACCTCAAAATTGAGTTCCATTATGAACGGAGTCACCTAGTGCAG | 61600 fluorescence intensity (a.u.) |
| TTTGTCCTACGTGGCGTACGCGTGGCAATCCAGTCATAATCGGAGTCACCTAGTGCAG | 20400 fluorescence intensity (a.u.) |
| AGAGCCGAGGCCCGAATTCCTCCGGTCCTCCTCGTGACCCCGGAGTCACCTAGTGCAG | 15400 fluorescence intensity (a.u.) |
| CCTGAGGAGGGAAGGGTCGATGTGGAGGAGCGGCGGCGACCGGAGTCACCTAGTGCAG | 3500 fluorescence intensity (a.u.) |
| TCCGTTCTGTTTATGAATAACGGTCGAAAACGTAATAACCCGGAGTCACCTAGTGCAG | 46300 fluorescence intensity (a.u.) |
| AGAAAGCAACATGCTGTCCCGGTGGCACATCCGATTAGTACGGAGTCACCTAGTGCAG | 3680 fluorescence intensity (a.u.) |
| AGAGCAGATCCCCTGTCACGCCGACGCCGCCGCCGCCACCCGGAGTCACCTAGTGCAG | 5410 fluorescence intensity (a.u.) |
| TTCTTCCTATATAAGCACAACACACGTCCTTACTTGTGTGCGGAGTCACCTAGTGCAG | 5410 fluorescence intensity (a.u.) |
| TAGAATTTCTCTTCATATAATGCTACGTCATTGCTATATACGGAGTCACCTAGTGCAG | 10300 fluorescence intensity (a.u.) |
| TGATGTTCTTACTGGTGGTGCTGATGACAATACTGAACAGCGGAGTCACCTAGTGCAG | 3840 fluorescence intensity (a.u.) |
| TGGAGGTTATGAATCATACTCGGACGATAGTTAAGGGAGTCGGAGTCACCTAGTGCAG | 49700 fluorescence intensity (a.u.) |
